Results as given in PubChem BioAssay AID1259415 (National Center for Advancing Translational Sciences (NCATS), 2018).
The whole screen tested about 410,000 compounds, of which about 18,000 (4.4%) were called active. Inconclusive results (about 7%) are left out. The entries come from a sample that favours actives as a whole. Values without a mark were called inactive. Rule as the data show it: active = activity change below about -60%; inconclusive = no clear call, values can overlap the other calls; inactive = above about -39%.

Assay: qHTS Assay for inhibitors of the human cytomegalovirus (HCMV)
Details: HFF cells, HCMV-luciferase reporter, 72 h; at 57.5 µM; hits give low values
Procedure, shortened: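 HFF cells seeded 16 h at 37C, treated with compounds, infected with luciferase-reporter HCMV at MOI 1 PFU/cell; luciferase read at 72 h post infection, normalized to buffer-only and Salinomycin controls.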
% is scaled to controls: 0 for no effect and ±100 for the full control effect.

Row | Structure (SMILES) | activity change, negative = inhibition
1 | CSc1nc(C)nc2c1c(=O)n(C)c(=O)n2C | 6.36%
2 | CCOC(=O)CN1C(=O)C(O)(CC(=O)c2ccccn2)c2ccccc21 (configuration not stated) | 12.1%
3 | CC12CCC(=O)N1C(C(=O)NCCN1C(=O)S/C(=C\c3ccccc3F)C1=O)CS2 (configuration not stated) | -21.8%
4 | COc1ccc(OC)c(NC(=O)C2(C)CCN2C(=O)Cc2ccccc2)c1 (configuration not stated) | -33.9%
5 | CC(C)(C)Nc1nc(-c2ccccn2)nc2ccccc12 | -100% (active)
6 | Cc1nn(-c2ccccc2)c(C)c1NC(=O)COc1ccc(Cl)cc1Cl | -98.7% (active)
7 | O=C(Cn1cc(-c2nnnn2-c2ccc(Cl)cc2)c(=O)c2ccccc21)c1ccccc1 | -9.79%
8 | CCOC(=O)C1CCCN(CC(=O)Nc2cc(C)c3c(=O)oc4ccccc4c3n2)C1 (configuration not stated) | 17.3%
9 | Cc1ccn(C(CC(=O)c2ccc(Br)cc2)C(=O)O)n1 (configuration not stated) | 18.9%
10 | CCOC(=O)C(O)(c1ccc(NC(=O)c2ccco2)c(OC)c1)C(F)(F)F (configuration not stated) | 8.29%
11 | CCNC(=O)CC1C(=O)N(c2ccc(F)cc2)C(=O)N1Cc1ccc(C)cc1 (configuration not stated) | -4.44%
12 | Cc1ccc(NC(=O)CN2c3ccccc3S(=O)(=O)c3ccccc32)cc1F | 18.3%
13 | CCN(CCCNC(=O)c1cc(Nc2ccc(OC)cc2)nc2ccccc12)c1cccc(C)c1 | -61.5% (active)
14 | Cn1nnnc1SCC(=O)Nc1sccc1C(N)=O | 3.24%
15 | Cc1ccc(C(=O)Nc2nc(N)n(-c3ccccc3)n2)cc1 | 68.4%
16 | CCOC(=O)C1C(=O)NCC1c1ccccc1 (configuration not stated) | 25.9%
17 | COc1cccc(C(=O)N2CCCC(CCC(=O)NCc3ccc(F)c(F)c3)C2)c1 (configuration not stated) | 34.9%
18 | Cc1cc(C(=O)NC2CC(C)(C)Cc3c2cnn3-c2ccccc2)n[nH]1 (configuration not stated) | -4.62%
19 | CCOc1cccc(/C=C/c2ccc3ccccc3n2)c1OC(C)=O | -79.7% (active)
20 | COc1ccccc1OC(C)C(=O)Nc1ccc(S(=O)(=O)Nc2nccs2)cc1 (configuration not stated) | -71.4% (active)
21 | COc1cc(C(=O)Nc2ccc(OCc3cc(=O)n4cc(C)sc4n3)cc2)cc(OC)c1OC | 13.1%

Row | Structure (SMILES) | activity change, negative = inhibition
22 | Cc1ccc2nc(NC(=O)c3nc(SCc4ccccc4F)ncc3Cl)sc2c1 | 16.7%
23 | COc1ccc(N2CCN(C(=S)Nc3ccc(S(N)(=O)=O)cc3)CC2)cc1 | 9.64%
24 | Fc1ccc(CSc2nnc(-c3cc4c(s3)-c3ccccc3CC4)o2)cc1 | 20.4%
25 | CCc1ccc(C2=CC(=O)CC(C)(C)C2=O)cc1 | -23%
26 | COc1ccc(CNS(=O)(=O)c2cc(Br)ccc2Br)cc1 | -5.85%
27 | CCCN1C(=O)C(O)(CC(=O)c2ccc(CC)cc2)c2cc(Br)ccc21 (configuration not stated) | -70.2% (active)
28 | Cc1ccc(SCC(=O)Nc2ccc3oc(-c4ccccc4C)nc3c2)cc1 | 73.5%
29 | COc1ccc(NS(=O)(=O)c2ccc(NC(=O)c3ccc(N(C)S(C)(=O)=O)cc3)cc2)cc1 | -94.5% (active)
30 | CNC(=O)c1ccc(-c2nc(CN3CCc4ccccc43)c(C)o2)cc1 | 18.4%
31 | COC(=O)c1c(NC(=O)c2cc(=O)c3c(C)cc(C)cc3o2)sc2c1CCCC2 | 17.7%
32 | CN(Cc1ccccc1)c1ncnc2onc(-c3ccc(F)cc3)c12 | -33.7%
33 | CC(C)(C)C1CCc2c(sc3nc(SCC(N)=O)nc(N)c23)C1 (configuration not stated) | -100% (active)
34 | CN(C(=O)CCNC(=O)Cn1ccc2ccccc2c1=O)c1ccc(Br)cc1 | 9.17%
35 | Cc1csc2nc(COc3ccc(NC(=O)COc4ccccc4)cc3)cc(=O)n12 | -18.6%
36 | CC1CN(CCCOc2ccccc2-c2ccccc2)CC(C)O1 (configuration not stated) | 58.1%
37 | COc1ccc(N2CCN(C(=O)c3cccs3)CC2)cc1 | 57.6%
38 | C=CCOC(=O)C1=C[C@@H](c2ccc3c(c2)OCO3)C[C@@H](OCCCCO)O1 | 20.6%
39 | Cn1ccnc1SCC(=O)Nc1ccc2c(c1)OCCO2 | 147%
40 | COc1ccc(-c2cnn(C(C)(C)C(=O)Nc3ccccn3)c2)cc1OC | 25%
41 | Cc1ccc(C(=O)OCC(=O)Nc2ccc(Cl)cn2)cc1S(=O)(=O)N1CCOCC1 | -11.7%
42 | O=C(CCCN1C(=O)/C(=C/c2ccccc2)SC1=S)Nc1ccc(O)cc1 | -85.4% (active)

Row | Structure (SMILES) | activity change, negative = inhibition
43 | O=C(Nc1nnc(-c2ccccc2F)s1)c1ccccc1F | 85%
44 | Cc1ccc(OCCOCCOc2ccc(Br)cc2/C=N\NC(=O)c2ccncc2)cc1 | -1.54%
45 | CCOc1ccc(CCNC(=O)c2cc3c(=O)n(C)c4ccccc4c3n2C)cc1 | -15.3%
46 | COc1ccc(N2CCN(c3ccc([N+](=O)[O-])nc3)CC2)cc1 | -29.8%
47 | COc1ccc(CCNC(=O)c2cc3cccc4c3n2CC(C)S4)c(OC)c1OC (configuration not stated) | 0%
48 | O=C(c1cccc(-n2cccc2)c1)N1CCN(S(=O)(=O)c2ccc(F)cc2)CC1 | -6.27%
49 | O=C(c1ccc(N2CCCC2=O)cc1)N1CCN(c2ccc(C(F)(F)F)cc2[N+](=O)[O-])CC1 | -85.8% (active)
50 | CCOc1ccccc1N1CCN(C(=O)c2ccc3[nH]c(C)c(C)c3c2)CC1 | -4.04%
51 | O=C(C1CCCN(S(=O)(=O)c2cccc3nonc23)C1)N1CCN(c2ccccc2F)CC1 (configuration not stated) | 6.66%
52 | Cc1c(Cl)c([N+](=O)[O-])nn1CCCC(=O)NC(C)c1ccccc1 (configuration not stated) | 46.9%
53 | COc1cccc(C2C(C(=O)Nc3ccc(C)cc3C)=C(C)Nc3c(C(=O)Nc4ccccc4)cnn32)c1 (configuration not stated) | -31.3%
54 | Cc1nc(N2CCOCC2)c2c(C(=O)NCc3cccc(Cl)c3)c(C)oc2n1 | -10.3%
55 | CCN1CCN(c2ncc3c(n2)CC(c2ccccc2O)CC3=O)CC1 (configuration not stated) | -2.14%
56 | Cc1ccc(-c2nc3ccccn3c2Nc2c(C)cccc2C)o1 | -20.4%
57 | C=Cn1cc[n+](CC(=O)c2ccc(OC)c(OC)c2)c1 | -10.4%
58 | Cn1c(-c2ccccc2)c[n+]2c1CCCCC2 | -28.9%
59 | CCOC(=O)c1oc2ccc(S(=O)(=O)n3nc(-c4ccccc4OC)cc3N)cc2c1C | 0.413%
60 | COC(=O)c1ccc(NC(=O)c2ccccc2NS(=O)(=O)c2ccccc2)cc1 | -105% (active)
61 | O=C(NC(=S)N1CCN(Cc2ccccc2)CC1)c1ccccc1 | -3.08%
62 | Cc1ccccc1NC(=S)N(CCCN1CCOCC1)Cc1cccs1 | -30.9%
63 | O=C(NCCCN1CCN(c2ccc(F)cc2)CC1)Nc1ccc([N+](=O)[O-])cc1 | -37.5%

Row | Structure (SMILES) | activity change, negative = inhibition
64 | CC(=O)Nc1ccc(NC(=O)c2cc3sccc3n2Cc2ccc(F)cc2)cc1 | -10%
65 | COC(=O)[C@@]1(Cc2ccc(OC)cc2)[C@H]2c3cc(C(=O)N4CCCC4)n(Cc4ccc(OC(F)(F)F)cc4)c3C[C@H]2CN1C(=O)c1ccccc1 | -18.9%
66 | COc1ccc(NC(=O)NC(C)c2c(-n3cccc3)sc(C)c2C)cc1OC (configuration not stated) | -77.2% (active)
67 | CC1=CC(=Cc2sc3ccccc3[n+]2C)C=C(C)O1 | -100% (active)
68 | Cc1ccc2nc(/C(C#N)=C/c3ccc(-c4ccc(C(=O)OC(C)C)cc4)o3)[nH]c2c1 | 41%
69 | COCCN(CC(=O)Nc1ccccc1C)S(=O)(=O)c1ccc(S(=O)(=O)N2CCCC2)cc1 | 26.9%
70 | COc1cc(Cl)ccc1Nc1ncc(C(=O)N2CCN(c3ccccc3OC)CC2)c2ccccc12 | 9.53%
71 | CCc1ccccc1NC(=O)CN(C)S(=O)(=O)c1ccc2c(c1)c(=O)n(C)c(=O)n2C | 14.6%
72 | O=C(Cn1c(=O)n(CC2CS2)c2ccccc21)N1CCCCC1 (configuration not stated) | -89.4% (active)
73 | CC(=O)N1CCc2cc(S(=O)(=O)Nc3ccccc3N3CCN(C)CC3)ccc21 | -37.8%
74 | Cc1ccc(CN2CCNC(=O)C2CC(=O)NCc2csc(C(C)C)n2)cc1 (configuration not stated) | 6.06%
75 | CC(C)(C)c1ccc(C(=O)NCc2nnc(SCC(=O)N3CCCc4ccccc43)n2-c2ccccc2)cc1 | -18.4%
76 | CCc1cc2c(SCC(=O)Nc3ncc(Cl)c(C)c3Cl)ncnc2s1 | -15.5%
77 | Cc1cc(NC(=O)c2cc(-c3cccs3)on2)nn1Cc1ccc(Cl)cc1 | -28.3%
78 | COC(=O)CCNc1ccc2c(c1)OCCO2 | -79.1% (active)
79 | CCc1cccc(CC)c1NC(=O)Cn1c(=O)c(-c2cc(C)ccc2NC(C)=O)nc2ccccc21 | -4.17%
80 | Cn1c(=O)c2c(SCC(=O)N3CCOCC3)nc(C3CC3)nc2n(C)c1=O | -3.56%
81 | Oc1cccc(C2c3[nH]c4ccccc4c3CCN2Cc2cnn(-c3ccccc3)c2)c1 (configuration not stated) | 19.4%
82 | COc1ccc(NC(=O)C2Cc3c(-c4ccc(Cl)cc4)ccnc3O2)cc1 (configuration not stated) | -3.46%
